Compounds with a hit are over-represented: about 3.2% of the library has one in this group of screens.
ERa SRC1 pot: ER-alpha (human) coactivator binding potentiation; actives 1.3% (n = 86,000); P03372; AID 639; coactivator binding (% of control), % at 25.6 µM; TR-FRET ERalpha-LBD/SRC-Cy5 coactivator binding, 2 h; 100 = basal binding, no effect; in the data active means activity above about 200%;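 further: binding measured in presence of low estradiol as agonist stimulus; 0% = peptide alone without receptor and 100% = receptor with peptide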
ERa coact inh: blocks coactivator binding to human estrogen receptor alpha; TR-FRET ER-alpha LBD / SRC-1 peptide, estradiol-bound; P03372; AID 629; actives 1.7% (n = 86,000); inhibition, % at 25.6 µM; in the data active means inhibition above about 50%;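 further: 0% = receptor plus peptide control and 100% = peptide only without receptor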
FAK blocker: inhibitors of human focal adhesion kinase | Q05397 | biochemical FAK kinase activity assay | inhibition, %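 (tested at 7 µM)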 | actives 0.84% (n = 97,000) | AID 727; in the data active means inhibition above about 19%;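 further: 0% = DMSO and 100% = reference compound high control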
ERb coact inh: ER-beta (human) coactivator binding inhibition; AID 633; TR-FRET ER-beta LBD / SRC1-Cy5 peptide binding; receptor agonist-loaded with 1 µM estradiol; inhibition, % at 25.6 µM; actives 1.3% (n = 86,000); Q92731;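 active means compounds whose percent inhibition of the receptor-coactivator binding signal exceeds about 50% in the single-dose screen, limit read from the data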;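 further: 0% = receptor plus peptide wells without compound and 100% = peptide-only wells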
Target sequence (Q92731 whole entry, looked up, the tested form may be a part): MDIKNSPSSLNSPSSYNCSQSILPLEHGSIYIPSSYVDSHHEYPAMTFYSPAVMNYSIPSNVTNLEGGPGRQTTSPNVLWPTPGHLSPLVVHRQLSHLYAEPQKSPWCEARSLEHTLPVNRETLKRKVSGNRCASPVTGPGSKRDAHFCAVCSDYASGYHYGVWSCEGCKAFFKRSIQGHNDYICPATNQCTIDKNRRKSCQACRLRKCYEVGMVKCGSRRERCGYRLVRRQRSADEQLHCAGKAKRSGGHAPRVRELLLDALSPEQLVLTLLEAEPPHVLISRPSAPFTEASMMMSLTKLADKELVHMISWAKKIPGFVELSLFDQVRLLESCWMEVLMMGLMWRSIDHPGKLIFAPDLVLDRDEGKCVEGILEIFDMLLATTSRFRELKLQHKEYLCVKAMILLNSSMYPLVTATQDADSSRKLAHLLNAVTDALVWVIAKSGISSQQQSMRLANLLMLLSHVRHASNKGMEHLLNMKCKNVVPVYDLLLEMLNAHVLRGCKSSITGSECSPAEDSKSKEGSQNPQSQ
An asterisk follows results filed as active; nt = no result shown; [ ] = dose if it differs, or a comment.

SMILES | ERa SRC1 pot | ERa coact inh | FAK blocker | ERb coact inh
O=C(Cc1cccs1)Nc1nnc(COc2ccccc2)s1 | 76.3 | 55.7* | 0.6 | 36.9
Cc1ccc2c(c1)c1c3n2CCN(C(=O)C2CC2)C3CCC1 (configuration not stated) | 97.9 | 2.2 | 4.2 | -1.5
CCOC(=O)C(C)Oc1cccc2c(=O)n(CC(=O)Nc3ccc4c(c3)OCCO4)ccc12 (configuration not stated) | 323.6* | 24.0 | 1.1 | 27.7
Cc1cc(C(=O)COC(=O)C2=NNC(=O)CC2)c(C)n1-c1cccc(C(F)(F)F)c1 | 90.2 | -6.2 | -0.6 | 2.5
O=C(Cc1ccc(Cl)cc1)Nc1ccc(N2CCN(C(=O)c3ccco3)CC2)cc1 | 127.9 | 67.1*[fluorescence artefact?] | 2.1 | 31.7
Cc1cc(F)ccc1NCc1cccnc1 | 96.0 | -2.4 | 2.2 | -2.4
OCCN1CCN(C(c2cccs2)c2ccc3cccnc3c2O)CC1 (configuration not stated) | 131.4 | 68.6*[fluorescence artefact?] | 8.0 | 64.0*[fluorescence artefact?]
Cc1nc2ccc3nc(NC(=O)c4ccco4)sc3c2s1 | 182.7 | 43.6 | 10.9 | 50.3*[fluorescence artefact?]
O=C(c1cc2sccc2n1Cc1ccccc1)N1CCc2ccccc21 | 509.5* | 13.8 | 1.7 | 5.4
Cn1c(=O)c(C(=O)Nc2ccccn2)c(O)c2ccccc21 | 285.6*[fluorescence artefact?] | -4.6 | 4.0 | 10.5
O=C(Cc1ccc(Cl)cc1)Nc1ccc(-c2nnc(-c3ccco3)o2)cc1 | 122.7 | 67.5*[fluorescence artefact?] | 11.4 | 36.7
O=C(COC(=O)CC1CCCC1)Nc1cc2c(cc1Cl)C(=O)c1ccccc1C2=O | 62.5 | 51.9* | 3.9 | 46.4
Cc1noc(C)c1S(=O)(=O)N(CC(=O)O)c1ccc2c(c1)OCO2 | 60.4 | 40.9 | -2.4 | 53.7*
O=C(CSc1nc2ccccc2c(=O)n1-c1ccccc1)N1CCCC1 | 92.1 | -12.2 | -1.7 | -4.5
COc1ccc(CC(=O)Nc2ccc(-c3noc(-c4cccc(OC)c4)n3)cc2)cc1 | 287.4*[fluorescence artefact?] | 37.6 | 1.4 | 49.6
COc1cc(C(=O)Nc2nc3ccc4nc(C)sc4c3s2)cc(OC)c1OC | 145.0 | 27.4 | -2.2 | 28.2
Cc1cc(C)cc(OCC(=O)Nc2nonc2NC(=O)COc2cc(C)cc(C)c2)c1 | 38.0 | 82.0*[fluorescence artefact?] | 0.0 | 38.1
CC(=O)Nc1ccc(S(=O)(=O)NC(C(=O)O)C(C)C)cc1 (configuration not stated) | 104.7 | -11.7 | 1.0 | 65.8*[fluorescence artefact?]
CCCOC(=O)c1sc2nc3c(cc2c1N)C(=O)CCC3 | 126.9 | 17.3 | 6.0 | 17.4
Cc1nn(-c2ccccc2)c(C)c1NC(=O)c1cccs1 | 93.4 | -2.6 | 0.5 | -10.1
N#Cc1c(-c2ccccc2)cc(C2CC2)nc1SCC(=O)c1cccs1 | nt | nt | 0.2 | nt
O=C(c1ccco1)N1CCN(c2ccc(Cl)cc2)CC1 | 120.7 | 6.2 | -2.4 | -4.1
CSCCOC(=O)c1[nH]c2c(c1C)C(=O)CC(c1ccco1)C2 (configuration not stated) | 121.4 | 55.8* | nt | 50.2*
Cc1cc(Oc2nnnn2-c2ccccc2)ccc1Cl | 97.9 | 3.6 | -0.5 | -3.8
Cc1cc(C)c2cc3c(N)c(C(=O)N4CCc5ccccc5C4)sc3nc2c1 | nt | nt | 1.9 | nt
SMILES | ERa SRC1 pot | ERa coact inh | FAK blocker | ERb coact inh
CC(C)c1ccc(/C=c2\sc3nc(-c4ccncc4)nn3c2=O)cc1 | nt | nt | -2.2 | nt
O=C(O)c1cc(-c2ccco2)nc2ccc(Br)cc12 | 24.8 | 64.3* | nt | 61.2*
O=C1CCC(c2ccccc2)N1C(=O)c1cccnc1 (configuration not stated) | 105.9 | -11.9 | 0.3 | -18.9
O=C(COC(=O)c1ccc2c(c1)OCO2)NC1CCS(=O)(=O)C1 (configuration not stated) | 78.5 | 0.6 | nt | 2.1
COc1ccc(-n2nnnc2SCC(=O)Nc2nnn(C)n2)cc1 | 120.4 | -9.3 | -1.9 | 1.7
CC1CCCCN1S(=O)(=O)c1ccc2c(c1)oc(=O)n2CC(=O)O (configuration not stated) | 80.8 | -2.1 | -5.6 | 11.2
Clc1ccc(OCCCn2cncn2)cc1Cl | 102.2 | -10.0 | -2.6 | 2.4
CCc1ccc(-c2nc(C(N)=O)c3[nH]c(=O)n(-c4ccccc4OC)c3n2)cc1 | 300.2*[fluorescence artefact?] | 19.7 | -2.0 | 12.0
Cn1c(=O)c(C(=O)Nc2cnccn2)c(O)c2ccccc21 | 171.3 | 34.1 | nt | 19.5
COc1ccc(CSc2nnc(Cc3sc(-c4ccccc4)nc3-c3ccccc3)o2)cc1 | 438.4*[fluorescence artefact?] | -41.2 | 2.3 | -18.4
CCOC(=O)c1c(C)n(-c2ccc(C)cc2)c2c(C(C(C)=O)C(=O)O)c(Br)c(O)c(O)c12 (configuration not stated) | nt | nt | -1.8 | nt
O=C(NCC1CCCO1)c1cc(-c2ccco2)nc2ccccc12 (configuration not stated) | 42.5 | 69.0*[fluorescence artefact?] | 0.9 | 74.9*[fluorescence artefact?]
CCS(=O)(=O)N1CCC(C(=O)NCCCN2CCCCCC2)CC1 | 919.9*[fluorescence artefact?] | -3.1 | 3.8 | 0.2
CCOC(=O)Nc1ccc(OC)cc1S(=O)(=O)N1CCCCC1 | 66.2 | 73.7*[fluorescence artefact?] | -3.8 | 74.3*[fluorescence artefact?]
COc1ccc2[nH]c(=O)c(CN(CCO)C(=O)c3ccccc3F)cc2c1 | 126.3 | 5.6 | -0.5 | 6.3
Fc1ccc(CSc2nnc(Cc3sc(-c4ccccc4)nc3-c3ccccc3)o2)cc1 | 274.1*[fluorescence artefact?] | -19.8 | -1.0 | -9.2
O=C(CNC(=O)c1ccco1)OCc1ccc(Cl)cc1 | 133.1 | 1.3 | 0.3 | 59.8*
Cc1cccc(OC(=O)CN2C(=O)C3C4CCC(C4)C3C2=O)c1C (configuration not stated) | nt | nt | -1.4 | nt
CCOC(=O)c1[nH]c2c(c1C)C(=O)CC(c1ccco1)C2 (configuration not stated) | 93.4 | 65.2* | nt | 55.9*[fluorescence artefact?]
O=C(Nc1ccc(F)cc1F)c1noc2c1CCC2 | 38.0 | 85.7*[fluorescence artefact?] | nt | 90.8*[fluorescence artefact?]
Cc1cccc(-c2cc3nc(-c4ccccc4)cc(N4CCC5(CC4)OCCO5)n3n2)c1 | 127.2 | -5.9 | 0.6 | -4.8
COC(=O)N1CC(=O)N(OC)C1c1ccc(Cl)cc1Cl (configuration not stated) | 119.9 | -6.3 | -3.7 | -4.0
COc1ccc2cc3c(N)c(C(=O)NCc4ccco4)sc3nc2c1 | 69.6 | 56.0*[fluorescence artefact?] | 6.6 | 37.4
CCCN1C2=C(C(=O)CCC2)C(c2ccc(F)cc2)C2=C1c1ccccc1C2=O (configuration not stated) | 93.1 | -30.4 | 1.0 | -27.8
O=C(CSc1nc2c(cnn2-c2ccccc2)c(=O)[nH]1)c1ccc(Cl)cc1 | 329.2* | 13.8 | 9.7 | 8.5
O=C(Nc1ccc2c(c1)OCO2)c1cccc2c1C(=O)N(Cc1cccnc1)C2 | 32.4 | 76.7*[fluorescence artefact?] | nt | 61.3*
COC(=O)C1C2C=CC3(CN(Cc4ccco4)C(=O)C13)O2 (configuration not stated) | 85.2 | -14.2 | 3.3 | -5.9
COc1ccc(N2C(=O)CCC2=O)cc1 | 44.8 | 52.3*[fluorescence artefact?] | -12.3 | 42.8
COc1ccc(C(=O)Nc2nc3c(s2)Cc2cc(OC)ccc2-3)cc1 | 7.4 | 95.2*[fluorescence artefact?] | -0.8 | 54.5*
COc1ccc(OC)c(S(=O)(=O)N2CCCCCC2)c1 | 108.9 | -2.1 | nt | -7.6
